The subject of one assay is Hek293T. Nature of the assay: Primary qHTS to identify gynecologic anti-cancer compounds using libraries of approved drugs and bioactive compounds (AID 1345084). Also: nearly all actives have a fitted effect of over 55% in size. As to conditions: Gynecologic cancer cell panel viability, ATPlite luminescence, 48 h, control line for the selectivity index; series mostly up to 57.5 µM. The procedure, abridged:
(§1)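 Measured: luminescence after ATPlite addition (15 min, RT). Exposure: 48 h, 37 C, 5% CO2.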

The test system of a further assay is JEG-3. The assay is described as above. As to conditions: Gynecologic cancer cell panel viability, ATPlite luminescence, 48 h; series mostly up to 57.5 µM. An outline of the steps:
as §1
(In general: Cellular ATP, detected with luciferase, serves as a proxy for viable cell number.)

The next assay relates to PA-1. The assay is described as above. Particulars: Gynecologic cancer cell panel viability, ATPlite luminescence, 48 h; series mostly up to 57.5 µM. An outline of the steps:
as §1

The test system of a further assay is SKOV3. Described as above. As to conditions: Gynecologic cancer cell panel viability, ATPlite luminescence, 48 h; series mostly up to 57.5 µM. The procedure, abridged:
as §1

For the next assay, the system named is Tov-21-G. The description is as above. As to conditions: Gynecologic cancer cell panel viability, ATPlite luminescence, 48 h; series mostly up to 57.5 µM. An outline of the steps:
as §1

In another assay the test system is Tov112D. The description is as above. As to conditions: Gynecologic cancer cell panel viability, ATPlite luminescence, 48 h; series mostly up to 57.5 µM. An outline of the steps:
as §1

The subject of another assay is OV90. The assay is described as above. Particulars: Gynecologic cancer cell panel viability, ATPlite luminescence, 48 h; series mostly up to 57.5 µM. The procedure, abridged: as §1
Assay [1] can be described thus: qHTS assay to identify inhibitors of the type 1 interferon - major histocompatibility complex class I in skeletal muscle: Counter screen cell viability and HiBit confirmation (AID 1347412). As to all read-outs here: nearly all actives have a fitted effect of over 60% in size. Particulars: iHSKM muscle cells + IFN-b, HiBiT or CellTiter-Glo, 24 h; for activity change, negative = inhibition: at 45.9 µM (top of the series). The procedure, abridged: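 Myoblasts (C25cl48, HLA-B HiBiT) seeded in medium without dexamethasone, IFN-b 4 ng/ml added except unstimulated columns; 1 hr later compounds pinned (12-pt 1:3, top 46 uM final). Incubated 24 hrs, lysed 10 min, luminescence measured.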
A general note: In qHTS, concentration-response curves come from the screen itself.

For another assay, the system named is astro. Nature of the assay: Drug repurposing screens with cells derived from glioblastoma tumor samples (AID 1345199). Also: nearly all actives have a fitted effect of over 40% in size. Particulars: viability, ATP luminescence, 48 h; series mostly up to 45.9 µM. An outline of the steps: (§2)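 Four patient lines of CD133+ GBM neurospheres were screened at several concentrations; hits were retested in those lines plus three slower-growing GBM lines, using 48-hour treatment and ATP-based viability.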

Assay in assay [2]: as above
As to conditions: GBM patient neurospheres viability, ATP luminescence, 48 h. An outline of the steps: as §2

Setting [3] is: at 46.1 µM (top of the series), tumour line C.
The mark [4] stands for this setting: at 20 µM (top of the series), tumour line C.

Results filed as inconclusive are left out. Unmarked numbers belong to inactive results. Calls of active or inactive are those of the source. Calls follow the shape of the dose curve; as a rule, active = well fitted curve in the direction sought with a large enough effect; inconclusive = small, poorly fitted or top-dose-only effect, or another doubt; inactive = no such curve, though single readings can be large; an effect the other way counts as inactive or inconclusive.

Experimental findings from PubChem BioAssay (NCATS) are described below.
% is scaled to controls: 0 for no effect and ±100 for the full control effect; potency is read from the fitted curve at half-maximal effect.

Take `CC(=O)Nc1cccc(-n2c(=O)n(C3CC3)c(=O)c3c(Nc4ccc(I)cc4F)n(C)c(=O)c(C)c32)c1`: the Potency entry in the assay with Hek293T, in the assay with JEG-3, in the assay on PA-1, in the assay with SKOV3, in the assay on Tov-21-G and in the assay on Tov112D was “inactive” in each case.
Regarding `Cc1ccccc1-n1c(Cn2nc(-c3cccc(O)c3)c3c(N)ncnc32)nc2cccc(C)c2c1=O`, the Potency result with Hek293T, with JEG-3, in the assay on OV90, with PA-1, in the assay with SKOV3 and in the assay with Tov-21-G was “inactive” each time. Further, in the assay on Tov112D, the Potency result was “inactive”. In addition, in assay [1] (Viability), the activity change, negative = inhibition was 7.45%.
For `Cc1c(C(=O)Nc2ccc(N3C[C@@H](C)O[C@@H](C)C3)nc2)cccc1-c1ccc(OC(F)(F)F)cc1`, the Potency result with Hek293T, in the assay on JEG-3, in the assay with OV90, in the assay with SKOV3, with Tov-21-G and with Tov112D was “inactive” each time.
Regarding `CN(C)c1nc(Cc2ccc(NC(=O)c3ccc(C(F)(F)F)cc3)cc2)nc(N(C)C)c1CC(=O)O`, the Potency entry in the assay with Hek293T, in the assay with JEG-3, in the assay with OV90, in the assay on PA-1, with Tov-21-G and in the assay on Tov112D was “inactive” in each case.
As for `CCCCn1c(=O)n(Cc2ccccc2F)c(=O)c2[nH]c(Cc3ccc(NC(C)=O)cc3)nc21`, the Potency entry in the assay with Hek293T, in the assay on JEG-3, in the assay with OV90, in the assay with PA-1, in the assay on Tov-21-G and in the assay on Tov112D was “inactive” throughout.
As for `c1cc(OCCN2CCCCC2)cc(-c2n[nH]c3ccc(-c4ncn[nH]4)cc23)c1`, the Potency entry with Hek293T, in the assay on JEG-3, in the assay on OV90, in the assay with PA-1, in the assay on Tov-21-G and in the assay with Tov112D was “inactive” each time.
With `CN[C@@H](C)[C@H]1[C@H](O)C[C@@]2(C)[C@@H]3CC[C@H]4C(C)(C)[C@@H](NC)CC[C@@]45C[C@@]35CC[C@]12C`, the activity change, negative = cytotoxicity was -11.4% [at 11.6 µM] with Hek293T; 6.85% [at 11.6 µM] with JEG-3; -14% [at 11.6 µM] in the assay on PA-1; 0% [at 11.6 µM] in the assay with SKOV3; -6.08% [at 11.6 µM] in the assay with Tov-21-G; -2.44% [at 11.6 µM] in the assay on Tov112D.
For `NS(=O)(=O)c1ccc(Nc2nc(OCC3CCCCC3)c3[nH]cnc3n2)cc1`, the Potency entry in the assay with Hek293T, with JEG-3, with OV90, in the assay with PA-1 and in the assay with Tov112D was “inactive” throughout. The Potency with Tov-21-G was 15.8 µM (active). In addition, the activity change, negative = inhibition in assay [1] (Viability) is -13.9%.
In the case of `Cc1csc(-c2nnc(Nc3ccc(Oc4ncccc4-c4ccnc(N)n4)cc3)c3ccccc23)c1`, the Potency result in the assay with Hek293T, in the assay with JEG-3, with OV90, in the assay with PA-1 and with Tov-21-G was “inactive” throughout.
As for `Cc1cnc(Nc2cccc(CN3CCOCC3)c2)nc1Nc1cccc(S(=O)(=O)NC(C)(C)C)c1`, the Potency result in the assay on Hek293T, in the assay with JEG-3 and in the assay with OV90 was “inactive” in each case. Further, the figures for the Potency (in the assay on SKOV3; in [1] (HiBiT)) were 0.794 µM (active) and 7.01 µM (active), respectively.
Consider `CCN1CCC(n2cc(CNc3cc(Cl)c4ncc(C#N)c(Nc5ccc(F)c(Cl)c5)c4c3)nn2)CC1`, for which the Potency result in the assay on Hek293T, with JEG-3, in the assay on OV90, with PA-1, in the assay on Tov-21-G and with Tov112D was “inactive” throughout.
For `C[C@H](c1ccc(F)cc1CCCC(=O)O)N(c1cc(F)ccc1F)S(=O)(=O)c1ccc(Cl)cc1`, the Potency result with Hek293T, in the assay on JEG-3, with OV90, with Tov-21-G and with Tov112D was “inactive” in each case.
On to `COc1ccc(-c2nc3ccc(C4=NNC(=O)CC4C)cc3[nH]2)cc1` (stereo not drawn), for which the Potency result with Hek293T, in the assay on JEG-3 and with OV90 was “inactive” throughout. Also, the figures for the Potency in the assay on SKOV3 and in the assay with astro were 35.5 µM (active) and 11.2 µM (active), respectively.
For the compound `Cc1nc(C(=O)NCC(=O)O)c(O)c2ccc(Oc3ccccc3)cc12`, the Potency entry in the assay on Hek293T, in the assay on JEG-3, with OV90, in the assay on PA-1, with Tov-21-G and with Tov112D was “inactive” in each case.
Consider `C[C@@H](NC(=O)c1ncnc(N)c1Cl)c1ncc(C(=O)Nc2cc(C(F)(F)F)c(Cl)cn2)s1`, for which the Potency result with Hek293T, in the assay on JEG-3, in the assay with PA-1 and in the assay on Tov112D was “inactive” in each case. In addition, the Potency with OV90 is 10 µM (active). Besides, the activity change, negative = inhibition in assay [1] (HiBiT) is -24.2%; in [1] (Viability), -2.15%.
For `Cc1ccccc1C(C(=O)NC1CCCCC1)N(C(=O)CNc1ccc(C#N)cc1)c1cccc(F)c1` (stereo not drawn), the Potency result with Hek293T, in the assay with JEG-3, with OV90, in the assay on SKOV3, in the assay with Tov-21-G and in the assay with Tov112D was “inactive” each time.
`O=C(Nc1cccc2c(=O)cc(-c3nn[nH]n3)oc12)c1ccc(OCCCCc2ccccc2)cc1`: in assay [2] (setting [3]), the activity, negative = cell killing is 16%.
For the compound `COc1ccnc(CS(=O)c2nc3ccc(OC(F)F)cc3[nH]2)c1OC` (stereo not drawn), in [2] (setting [3]), the activity, negative = cell killing was -15.1%.
Turning to `O=C(CCCN1CCN(c2ccc(F)cc2)CC1)NC1c2ccccc2CSc2ccccc21` (stereo not drawn), in assay [2] (tumour line A), the Potency is 3.98 µM (active).
Consider `CNC(=O)c1cc(Oc2ccc(NC(=O)Nc3ccc(Cl)c(C(F)(F)F)c3)c(F)c2)ccn1`, for which the activity change, negative = inhibition in [1] (HiBiT) is -24.1%.
As for `CC1(COc2ccc3c(c2)ncn3-c2ccc3cccc(N4CCC(N)CC4)c3n2)COC1`, the Potency in assay [1] (Viability) was 27.9 µM (active).
Regarding `Fc1ccc(CNc2ncnc3ccc(F)cc23)cc1`, in the assay with JEG-3, the Potency entry is “inactive”.
With `CNC1CCC(N(Cc2cccc(-c3ccncc3)c2)C(=O)c2sc3ccccc3c2Cl)CC1` (stereo not drawn), in the assay on SKOV3, the Potency is 25.1 µM (active).
For the compound `CC1(C)CC(=O)c2c(C(F)(F)F)nn(-c3ccc(C(N)=O)c(NC4CCC(O)CC4)c3)c2C1` (stereo not drawn), the Potency in the assay on SKOV3 was 0.398 µM (active).
As for `Clc1ccc(COC(Cn2ccnc2)c2ccc(Cl)cc2Cl)c(Cl)c1` (stereo not drawn), the activity, negative = cell killing in assay [2] (setting [4]) is -15.2%. In [2] (tumour line D), the Potency was 14.1 µM (active).
Turning to `NCC1CCC(C(=O)O)CC1` (stereo not drawn), the activity, negative = cell killing is 25.1% in assay [2] (setting [4]); -5.15% in assay [2] (at 21.2 µM (top of the series), tumour line B); -6.32% in assay [2] (at 21.2 µM (top of the series), tumour line D); -17.9% in assay [2] (at 21.3 µM (top of the series), tumour line A).
As to `N#CC(c1ccc(Cl)cc1)c1c(Cl)cc(-n2ncc(=O)[nH]c2=O)cc1Cl` (stereo not drawn), the Potency in assay [2] (tumour line C) was 16.4 µM (active).
For `Fc1ccc(C(c2ccc(F)cc2)N2CCN(CC=Cc3ccccc3)CC2)cc1`, the Potency in assay [2] (tumour line D) is 11.2 µM (active).
For `OC(c1cc(C(F)(F)F)nc2c(C(F)(F)F)cccc12)C1CCCCN1` (stereo not drawn), in [1] (HiBiT), the activity change, negative = inhibition is -11.4%.
